Laboratory results taken from PubChem BioAssay AID720513 (Broad Institute, 2013).
Among all 2,100 compounds or so, about 480 (23%) were called active. Inconclusive results (about 5%) are left out.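 The calls were made as follows: active = fitted curve reaches 40% activation at or below the top valid concentration, in every replicate test; inconclusive = replicate tests disagree on the call; inactive = the rest, including activity in the opposite direction.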 These entries were drawn from the full list. Potency and affinity values are given separately.

Test: PGC1a acetylation increase, cellular AlphaLISA – cell-based, cherry-picked samples, set 6, dose response (AID 720513);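 also: cells made to overexpress flag tagged PGC1a plus GCN5 acetyltransferase by viral infection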
Settings: U2OS PGC1a acetylation AlphaLISA, overnight, 0 = neutral, -100 = inhibitor control; series mostly up to 19.5 µM; activation (acetylation increase): at the top concentration

Activation (acetylation increase), inactive:
COc1ccc(Br)cc1S(=O)(=O)NCc1ccccc1 7.45%
O=C(O)CCCC(=O)Nc1ccc(Br)cc1C(=O)O -2.91%
CC(C)[C@H]1COCCS(=O)(=O)N1Cc1ccccc1F -26.2%
C[C@H](CO)N1C[C@H](C)[C@H](CN(C)S(=O)(=O)c2ccccc2C#N)OCc2cnnn2CCCC1=O -23.1%
CC1CC1C(=O)N(C)CC(=O)Nc1cccc(F)c1 (stereo not drawn) 22.2%
CCCN(C)C[C@@H]1Oc2cc(C#CC3CCCC3)ccc2S(=O)(=O)N([C@H](C)CO)C[C@@H]1C 14.2%
CCOCCCNC(=O)c1ccccc1SC 20.7%
Fc1cccc(-c2ccc([C@@H]3[C@@H]4CN(Cc5nccs5)C[C@H]3N4)cc2)c1 -53.8%
Fc1cccc(CN2C[C@@H]3N[C@H](C2)[C@@H]3c2ccc(-c3cccc(F)c3)cc2)c1 -101%
c1csc(CNc2ncnc3ccc(-c4ccoc4)cc23)c1 -26.5%
CCS(=O)(=O)c1ccc2oc(Nc3ccccc3Br)nc2c1 -16.6%
CCN1C(=O)CCCc2ccccc21 30.4%
O=C(NCC[C@@H]1CC[C@H](NS(=O)(=O)Cc2ccccc2)[C@H](CO)O1)C1CCC1 11.7%
Nc1nc(Nc2ccccc2)nc2ccccc12 -18.8%
CC(=O)c1ccc(Nc2cc(C)nc3ccc(C)cc23)cc1 -36.6%
CN(C)CC(=O)N1CCCCN2[C@@H](CO)[C@H](c3ccc(/C=C/c4ccccc4)cc3)[C@@H]2C1 -19%
Cc1ccc(NC(=O)COC(=O)COc2ccc(Cl)cc2)c([N+](=O)[O-])c1 6.12%
COC(=O)c1ccc(C(=O)OC)c(NC(=O)COC(=O)CCOc2ccc(C)cc2)c1 15.7%
Cc1cc(C)cc(OC(=O)CS(=O)c2ccc(C(F)(F)F)cc2[N+](=O)[O-])c1 (stereo not drawn) -36.4% [at 10 µM]
C[C@@H]1CCCCO[C@@H](CN(C)S(C)(=O)=O)[C@H](C)CN([C@@H](C)CO)C(=O)c2cc(NC(=O)c3ccccc3)ccc2O1 8.43%
COc1nc(OCCNS(=O)(=O)c2ccc(C)cc2)nc(N(C)C)n1 4.81%
O=C(Nc1nc(-c2ccc3ccccc3c2)cs1)c1ccc(N2C(=O)CCC2=O)cc1 -4.2%
Cc1ccc(CC(=O)Nc2nccs2)cc1 11.1%
C[C@H]1CN([C@@H](C)CO)C(=O)c2cc(NC(=O)Nc3cccc4ccccc34)ccc2O[C@H]1CN(C)S(=O)(=O)c1ccc(Cl)cc1 -6.46% [at 21 µM]
N#C[C@H]1[C@H](c2ccc(C#CC3CCCC3)cc2)[C@H](CO)N1C(=O)Cc1ccccn1 -55.6%
N#C[C@@H]1[C@@H](c2ccc(-c3ccccc3)cc2)[C@@H](CO)N1C(=O)Cc1ccncc1 -41%
C[C@H](CO)N1C[C@H](C)[C@H](CN(C)C(=O)NC2CCCCC2)Oc2cc(C#Cc3cccc(F)c3)ccc2S1(=O)=O -84.8%
CS(=O)(=O)c1sc2nc(-c3cccs3)cc(-c3ccccc3)c2c1N 36.2%
COc1ccc(C(=O)Nc2cccc(S(C)(=O)=O)c2)cc1OC 14.5%
COc1ccc(NC(=O)c2ccc3c(c2)OCO3)cc1Cl -10.9%
C[C@@H]1CN([C@@H](C)CO)C(=O)c2cc(C#CCN(C)C)cnc2O[C@H]1CN(C)Cc1ccc(F)cc1 22% [at 21 µM]
Fc1cccc(CN2C[C@@H]3N[C@H](C2)C3c2ccc(/C=C/c3ccccc3)cc2)c1 (stereo partly drawn) -94.1%
CCOC(=O)c1oc2nc3c(cc2c1N)COC(C)(C)C3 36.1%
C[C@H]1CN([C@@H](C)CO)C(=O)c2cc(C#CC(C)(C)O)cnc2O[C@@H]1CN(C)C(=O)C1CCC1 4.88%
CC1CCCCN1C(=O)CN(C)S(=O)(=O)c1cccc2nsnc12 (stereo not drawn) -12%
O=C(Nc1ccc(F)cc1)C1CCCN1S(=O)(=O)c1cccc2nsnc12 (stereo not drawn) 2.69%
O=c1c2c3c(sc2n2cnnc2n1Cc1ccccc1)CN(Cc1ccccc1)CC3 29.5%
COC(=O)c1[nH]c2ccc(F)cc2c1NS(=O)(=O)c1ccc(OC)cc1OC -6.12%
O=C(C[C@H]1CC[C@@H](NC(=O)c2ccccc2)[C@H](CO)O1)Nc1ccc(-c2ccccc2)cc1 -60.5%
COc1ccc(CCN2C(=O)N(c3ccc(OC)cc3)C(=O)C2CC(=O)Nc2ccccc2)cc1 (stereo not drawn) 0.037%
CC(=O)c1ccc(N2CCN(C(=O)c3ccc4nc[nH]c4c3)CC2)cc1 16.3%
Cc1[nH]c2ccccc2c1C(=O)/C=C/c1ccccc1 -28.1%
CSc1nsc(SC)c1NC(=O)Nc1ccccc1C 25.9%
O=C(CN1C(=O)NC2(CCc3ccccc32)C1=O)c1ccc(Br)cc1 (stereo not drawn) 31% [at 10 µM]
CC1CCN(S(=O)(=O)c2ccc(Oc3ccc([N+](=O)[O-])cc3)cc2)CC1 36%
COCc1c(C(=O)Nc2cccc(S(=O)(=O)N3CCCCC3)c2)oc2ccccc12 21.3%
CCOc1ccc(NC(=O)c2cccc3c2C(=O)N(CCOC)C3)cc1 1.21%
COc1cccc(NC(=O)c2ccccc2-c2ccccc2C(=O)O)c1 11.2%
Cc1c(NC(=O)COC(=O)c2ccccc2O)c(=O)n(-c2ccccc2)n1C 15.7%
C[C@H]1CN([C@@H](C)CO)C(=O)Cc2cc(NC(=O)Nc3ccccc3)ccc2O[C@@H]1CN(C)Cc1ccccc1 -36.2%
C[C@H]1CN([C@@H](C)CO)C(=O)Cc2cc(NS(C)(=O)=O)ccc2O[C@@H]1CN(C)Cc1ccc2c(c1)OCO2 1.57%
C[C@@H]1CN([C@H](C)CO)C(=O)Cc2cc(NC(=O)Cc3ccccc3)ccc2O[C@@H]1CN(C)S(C)(=O)=O 14.9%
C[C@@H]1CN([C@H](C)CO)C(=O)Cc2cc(NC(=O)Nc3ccccc3)ccc2O[C@H]1CN(C)Cc1ccccc1 5.21% [at 21 µM]
C[C@H]1CCCCO[C@H](CN(C)Cc2ccc3c(c2)OCO3)[C@@H](C)CN([C@@H](C)CO)C(=O)c2cc(NC(=O)Nc3ccc(C(F)(F)F)cc3)ccc2O1 -95.8%
Cc1ccccc1Cn1cnc2c(nnn2Cc2ccc(F)cc2)c1=O -4.71%
O=C1Nc2c(Br)cc(Br)c3cccc1c23 1.42%
COc1ccc(S(=O)(=O)N(C)C[C@@H]2Oc3ncc(-c4ccccc4)cc3C(=O)N([C@H](C)CO)C[C@@H]2C)cc1 24% [at 21 µM]
COc1ccc(-c2cnc3c(c2)C(=O)N([C@H](C)CO)C[C@H](C)[C@H](CN(C)S(=O)(=O)c2cccs2)O3)cc1 4.64%
C[C@H]1CN([C@@H](C)CO)C(=O)c2cc(-c3cccc(C(=O)N(C)C)c3)cnc2O[C@@H]1CN(C)S(=O)(=O)c1ccc(F)cc1 -3.94%
C[C@@H]1CN([C@@H](C)CO)C(=O)c2cc(C#CCN(C)C)cnc2O[C@@H]1CN(C)S(=O)(=O)c1cn(C)cn1 15.9%
O=C(C[C@H]1C[C@H]2c3cc(NC(=O)C4CCC4)ccc3O[C@H]2[C@H](CO)O1)NCc1ccc(-c2ccccc2)cc1 14%
O=C1c2ccsc2SCCN1Cc1cccc(Cl)c1 -1.83%
Cc1cccc(N2C(=O)C(Cl)=C(N3CCOCC3)C2=O)c1 -2.12%
O=S(=O)(c1cccs1)N1CCCCN2[C@H](CO)[C@H](c3ccc(/C=C/c4ccccc4)cc3)[C@H]2C1 -41.3%
O=C(NC[C@@H]1N[C@@H](CO)[C@H]1c1ccc(C2=CCCCC2)cc1)c1ccc(F)cc1 21.8%
C[C@H](CO)N1C[C@H](C)[C@@H](CN(C)Cc2ccccc2F)Oc2ncc(Br)cc2C1=O 9.64%
O=S(=O)(Nc1ccccc1N1CCCCC1)c1ccc(F)cc1 29.9%
CCCN(CCC)S(=O)(=O)c1ccc(C(=O)Nc2nnc(CSC)o2)cc1 -2.17%
Cc1noc(C)c1S(=O)(=O)Nc1ccc2c(c1)C(=O)N([C@@H](C)CO)C[C@@H](C)[C@@H](CN(C)S(=O)(=O)c1ccccc1)O2 15%
O=S(=O)(C/C(=C/CO)S(=O)(=O)c1ccccc1)c1ccccc1 -51.6%
CCN(C(=O)CN1CCN(c2ccccc2O)CC1)c1c(N)n(Cc2ccccc2)c(=O)[nH]c1=O 1.96%
CO[C@H](CN(C)S(=O)(=O)c1ccc(Cl)cc1)[C@H](C)CN([C@H](C)CO)S(=O)(=O)c1cccc(Cl)c1 43.3% [at 18 µM]
OCC1OC(Oc2c(Br)cc(Br)cc2Br)C(O)C(O)C1O (stereo not drawn) 15.7%
CCc1ccc(C(=O)CN(C#N)c2nc(C)cc(C)n2)cc1 -61%
COc1ccc(Cn2nnnc2CN(Cc2cc3ccc(C)cc3[nH]c2=O)C2CCCC2)cc1 -14.1%
COc1ccccc1NS(=O)(=O)c1cc(NC(=O)c2[nH]c(C)c(C(C)=O)c2C)ccc1N1CCOCC1 38.3%
CCCCCCNC(=O)O[C@@]12CN(S(=O)(=O)c3ccc(C)cc3)C[C@]1(O)Cn1c(=O)n(CCCCCC)c(=O)n1C2 -18.4%
O=C(Nc1cccc(Cl)c1)Nc1ccc2c(c1)OCO2 8.19%
O=C(O)c1cc(-c2ccc3c(c2)OCO3)nc2ccccc12 -21.2%
COc1ccc(NC(=O)[C@H](Cc2c[nH]c3ccccc23)NC(=O)[C@@H]2Cc3ccccc3CN2)cc1 3.84%
Clc1ccc2nc(COc3ccccc3)[nH]c2c1 35%
C[C@@H]1CN([C@H](C)CO)C(=O)c2cc(NC(=O)CCCCCC(=O)Nc3ccccc3N)ccc2O[C@H]1CN(C)S(=O)(=O)c1ccc(Cl)cc1 12.1%
C[C@H](CO)N1C[C@H](C)[C@@H](CN(C)Cc2ccc(C(F)(F)F)cc2)OCc2cnnn2CCCC1=O -39.1%
COc1ccc(C(NC(=O)c2c(F)c(F)c(F)c(F)c2F)c2ccccc2)cc1 (stereo not drawn) -107%
CO[C@@H]1CN(C)C(=O)c2ccc(NS(C)(=O)=O)cc2OC[C@@H](C)N(Cc2nccs2)C[C@@H]1C 9.44%
O=C(C[C@@H]1C[C@@H]2c3cc(NC(=O)C4CCC4)ccc3O[C@@H]2[C@@H](CO)O1)NCc1ccc(-c2ccccc2)cc1 16.7% [at 21 µM]
CC1=C(Cl)C2=NS(=O)(=O)CCN2C=C1Cl -15.2%
O=C(c1ccc(Cl)cc1)C(Cn1cncn1)C(Sc1ccccc1)c1ccccc1 (stereo not drawn) -26% [at 10 µM]
